The nature of experiment [1]: qHTS assay to identify small molecule agonists of the peroxisome proliferator-activated receptor delta (PPARd) signaling pathway - cell viability counter screen (AID 743211; active = well fitted curve in the direction sought with a large enough effect in the repeat runs; an effect the other way counts as inactive or inconclusive; note: nearly all actives have a fitted effect of over 55% in size). A digest of the protocol:
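In the same wells used for beta-lactamase reporter measurement, cytotoxicity is scored by CellTiter-Glo. HEK293H PPARd-bla cells receive compound for 17 h at 37C following a 5 h settling period.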
In general terms: Quantitative high-throughput screening tests each substance at several concentrations.

For experiment [2], the target named is Peroxisome proliferator-activated receptor delta (Homo sapiens) (UniProt Q03181). Description: qHTS assay to identify small molecule agonists of the peroxisome proliferator-activated receptor delta (PPARd) signaling pathway (AID 743212). A digest of the protocol:
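Read-out: beta-lactamase FRET fluorescence after 2 h room-temperature incubation with LiveBLAzer B/G substrate. Cells were HEK293H carrying a UAS-bla reporter for PPARd, treated at 37 C with DMSO-dissolved compounds.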

Experiment [3] is described as follows: qHTS assay to identify small molecule antagonists of the peroxisome proliferator-activated receptor delta (PPARd) signaling pathway - cell viability counter screen (AID 743213; active = well fitted curve in the direction sought with a large enough effect in the repeat runs; an effect the other way counts as inactive or inconclusive; note: nearly all actives have a fitted effect of over 50% in size; note: potency is the fitted concentration of half-maximal effect). A digest of the protocol:
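PPARd-bla HEK293H cells were treated with compounds plus agonist L165041 (300 nM final) for 17 h at 37 C. Viability was then read in the same wells by CellTiter-Glo luminescence after 30 min at room temperature.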

Experiment [4] deals with Peroxisome proliferator-activated receptor delta (Homo sapiens) (UniProt Q03181). Description: qHTS assay to identify small molecule antagonists of the peroxisome proliferator-activated receptor delta (PPARd) signaling pathway (AID 743215; active = well fitted inhibition curve with a large enough effect in the signal ratio in the repeat runs, not every such curve was filed as active; the % refers to the signal ratio;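 note: cells stimulated with agonist L165041 at 300 nM final during compound exposure; series mostly up to about 62 µM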). A digest of the protocol:
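Cells: HEK293H with a UAS-driven beta-lactamase reporter responsive to PPARd. Compounds were co-added with L165041 (300 nM, final) and incubated 17 h at 37 C before a 2 h room-temperature FRET substrate step and fluorescence reading.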

The nature of experiment [5]: qHTS assay to identify small molecule antagonists of the farnesoid-X-receptor (FXR) signaling pathway - cell viability counter screen (AID 743221; active = well fitted cell-killing curve with a large enough effect in the repeat runs, not every such curve was filed as active; note: nearly all actives have a fitted effect of over 50% in size; note: potency is the fitted concentration of half-maximal effect). A digest of the protocol: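 Here viability was scored by luminescence after CellTiter-Glo addition to wells already read for beta-lactamase. Prior treatment: compound plus CDCA (50 uM final), 16 h, 37 C, HEK 293T FXR-bla cells.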

Experiment [6] has as its target Vitamin D3 receptor (Homo sapiens) (UniProt P11473). Description: qHTS assay to identify small molecule agonists of the vitamin D receptor (VDR) signaling pathway (AID 743222). A digest of the protocol: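 Cells carrying a VDR-driven beta-lactamase reporter are seeded at 2,000 per well and rested 4 h. Compounds in DMSO are added for 16 h at 37C, and FRET substrate fluorescence is measured after 2 h at room temperature.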

For experiment [7] the target is unchanged. Put plainly: qHTS assay to identify small molecule antagonists of the vitamin D receptor (VDR) signaling pathway (AID 743223; active = well fitted inhibition curve with a large enough effect in the signal ratio in the repeat runs, not every such curve was filed as active; the % refers to the signal ratio). The essentials:
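Inhibition of agonist-driven VDR signalling is scored in VDR-bla cells: 3 nM final 1alpha,25-dihydroxyvitamin D3 plus compound, 16 h at 37C, then beta-lactamase detection by FRET substrate fluorescence after 2 h.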

The nature of experiment [8]: qHTS assay to identify small molecule agonists of the vitamin D receptor (VDR) signaling pathway - cell viability counter screen (AID 743224; active = well fitted curve in the direction sought with a large enough effect in the repeat runs; an effect the other way counts as inactive or inconclusive; note: series mostly up to about 63 µM; nearly all actives have a fitted effect of over 50% in size). The essentials:
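Cells: VDR-bla, 2,000/well, settled 4 h. Treatment: compounds in DMSO, 16 h, 37C/5% CO2. Readout: CellTiter-Glo luminescence after 30 min RT.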

The nature of experiment [9]: qHTS assay to identify small molecule antagonists of the vitamin D receptor (VDR) signaling pathway - cell viability counter screen (AID 743225; active = well fitted curve in the direction sought with a large enough effect in the repeat runs; an effect the other way counts as inactive or inconclusive; note: nearly all actives have a fitted effect of over 50% in size). The essentials: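 Compounds were pinned onto VDR-bla HEK 293T cells together with 1-alpha,25-dihydroxyvitamin D3 at 3 nM final. After 16 h at 37C and 5% CO2 plus the reporter readout, cell viability was measured by CellTiter-Glo luminescence (30 min, room temperature).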

Experiment [10] can be described thus: qHTS assay to identify small molecule agonists of the NFkB signaling pathway - cell viability counter screen (AID 1159515). Note: series mostly up to about 61 µM; nearly all actives have a fitted effect of over 55% in size. A digest of the protocol: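 Cells are seeded (2,000 NFkB-bla ME-180 per well), rested overnight, and dosed with DMSO-dissolved compounds for 5 hr at 37 C. Viability is then read by CellTiter-Glo luminescence after 30 min at room temperature.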

The nature of experiment [11]: qHTS assay to identify small molecule agonists of the endoplasmic reticulum stress response signaling pathway (AID 1159516; active = well fitted activation curve with a large enough effect in the signal ratio in the repeat runs, not every such curve was filed as active; the % refers to the signal ratio). A digest of the protocol: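 Cells are seeded at 1,500 per well and incubated overnight. Compounds in DMSO are added for 5 hr at 37 C, then beta-lactamase FRET substrate for 2 hr at room temperature, and fluorescence at 460 and 530 nm is measured.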

Experiment [12] in a line: qHTS assay to identify small molecule agonists of the endoplasmic reticulum stress response signaling pathway - cell viability counter screen (AID 1159517). The essentials: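 Steps: seed 1,500 ESRE-bla HeLa cells per well; incubate overnight at 37 C, 5% CO2; add compounds in DMSO for 5 hr; run FRET substrate 2 hr RT; add CellTiter-Glo, wait 30 min, read luminescence.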

A short description of experiment [13]: qHTS assay to identify small molecule antagonists of the retinoid-related orphan receptor gamma (ROR-gamma) signaling pathway - cell viability counter screen (AID 1159520; active = well fitted curve in the direction sought with a large enough effect in the repeat runs; an effect the other way counts as inactive or inconclusive; note: nearly all actives have a fitted effect of over 50% in size). The essentials:
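Tet-on ROR gamma CHO cells were given compounds for 2 hr, then doxycycline hyclate at 1 uM final, and incubated 16 hr at 37 C. Viability was measured as ATP content by CellTiter-Glo luminescence.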

The target of experiment [14] is Nuclear receptor ROR-gamma (Homo sapiens) (UniProt P51449). Description: qHTS assay to identify small molecule antagonists of the retinoid-related orphan receptor gamma (ROR-gamma) signaling pathway (AID 1159521; active = well fitted curve in the direction sought with a large enough effect in the repeat runs; an effect the other way counts as inactive or inconclusive). The essentials: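 Test compounds were applied to Tet-on RORγ CHO cells 2 h ahead of doxycycline hyclate (1 uM final). Luciferase reporter activity was quantified by luminescence after 16 h at 37 C and 5% CO2.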

Experiment [15] in a line: qHTS assay to identify small molecule agonists of the AP-1 signaling pathway - cell viability counter screen (AID 1159525). Note: nearly all actives have a fitted effect of over 55% in size. The essentials: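 Same-well cytotoxicity counter screen of the Tox21 10K library in ME-180 cells. The readout is ATP-dependent luminescence after 5 h compound treatment. Data are normalised to DMSO and tetra n-octyl ammonium bromide controls.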
Experiment [16] is described as follows: qHTS assay to identify small molecule agonists of the AP-1 signaling pathway (AID 1159526).
Experiment [17] concerns the target Retinoic acid receptor RXR-alpha (Homo sapiens) (UniProt P19793). Description: qHTS assay to identify small molecule agonists of the RXR signaling pathway (AID 1159527). Note: nearly all actives have a fitted effect of over 35% in size. The essentials:
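Using 9-cis retinoic acid as the reference agonist, chemicals were tested in HEK 293T cells […] for 16 hr; substrate loading lasted 2 hr at room temperature.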

Experiment [18] in a line: qHTS assay to identify small molecule agonists of the farnesoid-X-receptor (FXR) signaling pathway - cell viability counter screen (AID 743218; active = well fitted curve in the direction sought with a large enough effect in the repeat runs; an effect the other way counts as inactive or inconclusive; note: nearly all actives have a fitted effect of over 45% in size; note: potency is the fitted concentration of half-maximal effect). A digest of the protocol: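 Cells were seeded, left 5 h at 37 C and 5% CO2, then dosed with compound in DMSO for 16 h. After the beta-lactamase FRET read, CellTiter-Glo was added and luminescence measured 30 min later.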
Experiment [19] has as its target Bile acid receptor (Homo sapiens) (UniProt Q96RI1). Description: qHTS assay to identify small molecule antagonists of the farnesoid-X-receptor (FXR) signaling pathway (AID 743217; active = well fitted inhibition curve with a large enough effect in the signal ratio in the repeat runs, not every such curve was filed as active; the % refers to the signal ratio). The essentials: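 Cells carrying a UAS-driven beta-lactamase reporter (GeneBLAzer FXR-UAS-bla HEK 293T) were plated and rested 5 h at 37 °C. Compounds in DMSO were added alongside chenodeoxycholic acid agonist at 50 uM final and left 16 h at 37 °C before FRET substrate readout.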

The target is the same in experiment [20]. Put plainly: qHTS assay to identify small molecule agonists of the farnesoid-X-receptor (FXR) signaling pathway (AID 743220; active = well fitted activation curve with a large enough effect in the signal ratio in the repeat runs, not every such curve was filed as active; the % refers to the signal ratio). The essentials: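 FXR-UAS-bla HEK 293T cells carrying a UAS-driven beta-lactamase reporter were plated for 5 h at 37C/5% CO2, then exposed to DMSO-dissolved Tox21 10K compounds for 16 h at 37C. A LiveBLAzer B/G FRET substrate was loaded for 2 h at room temperature before fluorescence reading.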

The structures appear in SMILES notation. “And” between values parts separate entries of the source, which are not always exact repeats. Equal values may be shown once. Records with an inconclusive call do not appear. The source made the active and inactive calls. Unless noted, calls come from the whole dose curve.

Bile acid receptor (Homo sapiens), sequence (Q96RI1 whole entry, looked up): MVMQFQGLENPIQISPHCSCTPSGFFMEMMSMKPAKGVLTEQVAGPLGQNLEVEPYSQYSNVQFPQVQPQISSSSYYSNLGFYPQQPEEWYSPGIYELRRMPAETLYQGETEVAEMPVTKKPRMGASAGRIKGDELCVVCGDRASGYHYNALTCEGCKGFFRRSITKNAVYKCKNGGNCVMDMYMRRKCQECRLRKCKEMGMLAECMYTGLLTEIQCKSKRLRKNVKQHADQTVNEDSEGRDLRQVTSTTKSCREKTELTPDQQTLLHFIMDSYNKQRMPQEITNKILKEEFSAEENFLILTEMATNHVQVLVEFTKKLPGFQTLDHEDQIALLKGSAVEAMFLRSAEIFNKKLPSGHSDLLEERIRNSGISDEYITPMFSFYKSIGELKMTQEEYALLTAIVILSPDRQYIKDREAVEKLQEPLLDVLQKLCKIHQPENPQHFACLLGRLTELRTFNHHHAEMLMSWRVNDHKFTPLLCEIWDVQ
Peroxisome proliferator-activated receptor delta (Homo sapiens), sequence (Q03181 whole entry, looked up): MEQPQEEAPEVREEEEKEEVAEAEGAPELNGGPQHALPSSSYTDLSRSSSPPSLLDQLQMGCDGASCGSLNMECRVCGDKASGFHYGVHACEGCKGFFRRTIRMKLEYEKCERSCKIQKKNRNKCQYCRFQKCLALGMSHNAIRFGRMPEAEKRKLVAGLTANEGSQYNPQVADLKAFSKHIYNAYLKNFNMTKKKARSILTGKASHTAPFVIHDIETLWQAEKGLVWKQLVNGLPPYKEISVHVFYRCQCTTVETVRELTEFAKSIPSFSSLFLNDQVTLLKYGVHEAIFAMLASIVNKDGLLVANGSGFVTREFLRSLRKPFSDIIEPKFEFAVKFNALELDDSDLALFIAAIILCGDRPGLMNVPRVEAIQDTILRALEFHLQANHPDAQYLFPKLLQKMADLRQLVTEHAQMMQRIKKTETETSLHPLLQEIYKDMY
Vitamin D3 receptor (Homo sapiens), sequence (P11473 whole entry, looked up): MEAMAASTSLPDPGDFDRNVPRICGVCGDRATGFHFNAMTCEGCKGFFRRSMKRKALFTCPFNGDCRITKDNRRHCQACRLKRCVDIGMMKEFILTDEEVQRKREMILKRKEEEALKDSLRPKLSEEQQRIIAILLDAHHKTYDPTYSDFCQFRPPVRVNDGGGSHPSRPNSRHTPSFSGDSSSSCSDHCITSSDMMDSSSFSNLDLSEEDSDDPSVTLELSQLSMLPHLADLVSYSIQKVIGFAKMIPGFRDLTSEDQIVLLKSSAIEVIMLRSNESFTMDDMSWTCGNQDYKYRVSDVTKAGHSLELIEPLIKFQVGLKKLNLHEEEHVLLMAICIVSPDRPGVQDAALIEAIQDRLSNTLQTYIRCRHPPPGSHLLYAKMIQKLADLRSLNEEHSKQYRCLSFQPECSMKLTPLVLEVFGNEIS
Retinoic acid receptor RXR-alpha (Homo sapiens), sequence (P19793 whole entry, looked up): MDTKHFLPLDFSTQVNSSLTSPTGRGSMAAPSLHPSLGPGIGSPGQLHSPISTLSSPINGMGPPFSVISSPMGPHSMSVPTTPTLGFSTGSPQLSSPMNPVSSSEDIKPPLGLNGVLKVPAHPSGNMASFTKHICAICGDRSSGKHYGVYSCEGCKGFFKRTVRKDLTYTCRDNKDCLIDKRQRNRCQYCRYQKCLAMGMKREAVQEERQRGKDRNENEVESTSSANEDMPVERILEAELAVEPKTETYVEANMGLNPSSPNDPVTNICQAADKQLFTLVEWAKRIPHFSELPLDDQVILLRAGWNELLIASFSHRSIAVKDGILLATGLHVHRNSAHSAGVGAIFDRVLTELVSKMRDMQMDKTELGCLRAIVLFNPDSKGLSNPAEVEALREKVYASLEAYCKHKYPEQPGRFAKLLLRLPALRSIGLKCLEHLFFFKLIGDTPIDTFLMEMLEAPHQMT

For `Clc1ccccc1-c1nnc(-c2ccccc2Cl)nn1`, the Potency entry in experiment [1], in experiment [2], in [3], in experiment [4], in experiment [5] and in [7] was “inactive” in each case. Besides, the Potency entry in [8], in experiment [9], in [10], in experiment [11], in experiment [12] and in experiment [13] was “inactive” throughout. Moreover, the Potency result in experiment [14], in experiment [15] and in [17] was “inactive” each time. Besides, the result in experiment [6] and in experiment [16] was inactive.

With `O=S(=O)(O)C(F)(F)C(F)(F)C(F)(F)C(F)(F)C(F)(F)C(F)(F)C(F)(F)C(F)(F)F`, the Potency entry in experiment [1], in experiment [7], in experiment [10], in [11], in experiment [12] and in experiment [13] was “inactive” in each case. In addition, the Potency result in experiment [14], in experiment [15] and in experiment [17] was “inactive” each time. Besides, the Potency in [3] was 26.2 µM (active) and 43.6 µM (active); in [18] it was 52.3 µM (active) and 49 µM (active) and 33.6 µM (active); in experiment [5], 41.6 µM (active) and 13.8 µM (active) and 6.16 µM (active). Besides, the molecule was classed as inactive in experiment [6] and in [16].

For `CCC/C=N/O`, the Potency entry in experiment [1], in experiment [3], in experiment [19], in experiment [18], in experiment [20] and in experiment [5] was “inactive” throughout. Also, the Potency result in experiment [7], in [8], in experiment [9], in [10], in experiment [11] and in [12] was “inactive” in each case. The Potency entry in experiment [13], in [14], in [15] and in [17] was “inactive” throughout. Further, the call in experiment [6] and in [16] was inactive.

For `N#Cc1cccnc1`, the Potency entry in [1], in experiment [2], in [3], in [4], in experiment [19] and in experiment [18] was “inactive” each time. Besides, the Potency entry in experiment [20], in experiment [5], in [7], in experiment [8], in experiment [9] and in experiment [10] was “inactive” each time. The Potency entry in [11], in [12], in [13], in [14], in experiment [15] and in experiment [17] was “inactive” throughout. Also, the molecule was called inactive in [6] and in experiment [16].

On to `CN(C)P(=O)(N(C)C)N(C)C`, for which the Potency entry in experiment [1], in experiment [2], in [3], in [4], in [19] and in [20] was “inactive” each time. In addition, the Potency result in [5], in [7], in experiment [8], in [9], in [10] and in experiment [11] was “inactive” in each case. Also, the Potency entry in experiment [12], in experiment [13], in experiment [14], in experiment [15] and in [17] was “inactive” each time. The molecule was classed as inactive in [6] and in experiment [16].

`O=[N+]([O-])/N=C1\NCCN1Cc1ccc(Cl)nc1`: the Potency entry in experiment [1], in experiment [3], in experiment [19], in experiment [18], in experiment [20] and in experiment [5] was “inactive” each time. For the same molecule, the Potency result in experiment [7], in experiment [8], in [9], in experiment [10], in [11] and in experiment [12] was “inactive” throughout. For the same molecule, the Potency result in experiment [13], in experiment [14], in experiment [15] and in experiment [17] was “inactive” in each case. The call in [6] and in experiment [16] was inactive.

Regarding `CCCCOCC1CO1` (stereo unspecified), the Potency entry in experiment [1], in experiment [2], in [3], in [4], in experiment [19] and in [18] was “inactive” in each case. Besides, the Potency result in experiment [20], in experiment [5], in [7], in [8], in experiment [9] and in experiment [10] was “inactive” throughout. Besides, the Potency result in experiment [11], in [12], in experiment [13], in experiment [14], in experiment [15] and in experiment [17] was “inactive” each time. Also, the outcome in [6] and in experiment [16] was inactive.

Values taken from PubChem BioAssay (Tox21).
